Reference: PubChem BioAssay AID1159580 (chemical genetic matrix, 2015)
Out of some 5,500 compounds screened, about 2,000 (36%) were called active. About 18% were inconclusive and are not listed. Cut-off read from the data, not from the text of the source: active = normalized growth mostly below about 0.91 (no sharp cut-off); inconclusive = no clear call, values can overlap the other calls; inactive = mostly above about 0.92. The list shows a part of the results.

Experiment: chemical genetic growth profiling, strain panel (AID 1159580);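 note: tested at 20 µM; growth read once vehicle control cultures reached saturation at 30 °C; 1 = growth at the plate median or of vehicle wells; lower values mean less growth of the strain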
Conditions: growth OD

Measured: normalized growth

COc1cc(C(=O)N2CCOCC2)cc(OC)c1OC
active: S. cerevisiae deletion strains, locus YKL085W, strain MDH1 (second series), active compounds read low 0.353 | S. cerevisiae deletion strains, locus YKL085W, strain MDH1, active compounds read low 0.353 | S. cerevisiae deletion strains, locus YKR001C, strain vps1, active compounds read low 0.127 | S. cerevisiae deletion strains, locus YLR102C, strain apc9, active compounds read low 0.102 | S. cerevisiae deletion strains, locus YLR268W, strain sec22, active compounds read low 0.0891 | S. cerevisiae deletion strains, locus YLR371W, strain rom2, active compounds read low 0.0857 | S. cerevisiae deletion strains, locus YLR418C, strain cdc73, active compounds read low 0.102 | S. cerevisiae deletion strains, locus YML032C, strain rad52, active compounds read low 0.845 | S. cerevisiae deletion strains, locus YML124C, strain tub3, active compounds read low 0.158 | S. cerevisiae deletion strains, locus YMR078C, strain ctf18, active compounds read low 0.205 | S. cerevisiae deletion strains, locus YMR223W, strain ubp8, active compounds read low 0.0851 | S. cerevisiae deletion strains, locus YNL250W, strain rad50, active compounds read low 0.531 | S. cerevisiae deletion strains, locus YNL271C, strain bni1, active compounds read low 0.214 | S. cerevisiae deletion strains, locus YNL298W, strain CLA4, active compounds read low 0.456 | S. cerevisiae deletion strains, locus YNL307C, strain MCK1, active compounds read low 0.0679 | S. cerevisiae deletion strains, locus YOL147C, strain pex11, active compounds read low 0.829 | S. cerevisiae deletion strains, locus YOR136W, strain idh2, active compounds read low 0.0963 | S. cerevisiae deletion strains, locus YOR184W, strain ser1, active compounds read low 0.0727 | S. cerevisiae deletion strains, locus YOR316C, strain cot1, active compounds read low 0.0956 | S. cerevisiae deletion strains, locus YPR119W, strain clb2, active compounds read low 0.143 | S. cerevisiae deletion strains, locus YPR163C, strain tif3, active compounds read low 0.0748 | S. cerevisiae deletion strains, locus YPR167C, strain met16, active compounds read low 0.0923 | S. cerevisiae deletion strains, strain wtn01, active compounds read low 0.0623
inactive: S. cerevisiae deletion strains, locus YJR075W, strain HOC1, active compounds read low 1 | S. cerevisiae deletion strains, locus YKL009W, strain mrt4, active compounds read low 0.926 | S. cerevisiae deletion strains, locus YKL068W, active compounds read low 0.988 | S. cerevisiae deletion strains, locus YKL160W, strain elf1, active compounds read low 1 | S. cerevisiae deletion strains, locus YKL190W, strain CNB1, active compounds read low 1.01 | S. cerevisiae deletion strains, locus YKR026C, strain gcn3, active compounds read low 0.975 | S. cerevisiae deletion strains, locus YKR091W, strain srl3, active compounds read low 0.977 | S. cerevisiae deletion strains, locus YLL001W, strain dnm1, active compounds read low 0.987 | S. cerevisiae deletion strains, locus YLL026W, active compounds read low 0.984 | S. cerevisiae deletion strains, locus YLL041C, strain sdh2, active compounds read low 0.981 | S. cerevisiae deletion strains, locus YLR027C, strain aat2, active compounds read low 1.01 | S. cerevisiae deletion strains, locus YLR039C, strain RIC1, active compounds read low 1.04 | S. cerevisiae deletion strains, locus YLR058C, strain SHM2, active compounds read low 1.01 | S. cerevisiae deletion strains, locus YLR113W, strain HOG1, active compounds read low 0.999 | S. cerevisiae deletion strains, locus YLR221C, strain rsa3, active compounds read low 0.968 | S. cerevisiae deletion strains, locus YLR258W, strain gsy2, active compounds read low 1.01 | S. cerevisiae deletion strains, locus YLR262C, strain YPT6 (second series), active compounds read low 1.02 | S. cerevisiae deletion strains, locus YLR262C, strain YPT6, active compounds read low 1.06 | S. cerevisiae deletion strains, locus YLR320W, strain mms22, active compounds read low 0.982 | S. cerevisiae deletion strains, locus YLR330W, strain CHS5, active compounds read low 1 | S. cerevisiae deletion strains, locus YLR342W, strain FKS1 (second series), active compounds read low 1.06 | S. cerevisiae deletion strains, locus YLR342W, strain FKS1, active compounds read low 0.967 | S. cerevisiae deletion strains, locus YLR357W, strain rsc2, active compounds read low 0.998 | S. cerevisiae deletion strains, locus YLR370C, strain arc18, active compounds read low 1 | S. cerevisiae deletion strains, locus YLR384C, strain iki3, active compounds read low 0.984 | S. cerevisiae deletion strains, locus YML016C, strain PPZ1, active compounds read low 1.01 | S. cerevisiae deletion strains, locus YML120C, strain ndi1, active compounds read low 0.985 | S. cerevisiae deletion strains, locus YMR058W, strain fet3, active compounds read low 0.987 | S. cerevisiae deletion strains, locus YMR125W, strain sto1, active compounds read low 0.993 | S. cerevisiae deletion strains, locus YMR129W, active compounds read low 0.982 | S. cerevisiae deletion strains, locus YMR205C, strain PFK2, active compounds read low 0.982 | S. cerevisiae deletion strains, locus YMR231W, strain pep5, active compounds read low 0.975 | S. cerevisiae deletion strains, locus YMR263W, strain SAP30, active compounds read low 1 | S. cerevisiae deletion strains, locus YMR307W, strain GAS1, active compounds read low 1.06 | S. cerevisiae deletion strains, locus YNL067W, strain RPL9B, active compounds read low 1 | S. cerevisiae deletion strains, locus YNL071W, strain lat1, active compounds read low 0.987 | S. cerevisiae deletion strains, locus YNL128W, strain TEP1, active compounds read low 1 | S. cerevisiae deletion strains, locus YNL153C, strain GIM3, active compounds read low 0.997 | S. cerevisiae deletion strains, locus YNL183C, strain NPR1, active compounds read low 0.967 | S. cerevisiae deletion strains, locus YNL209W, strain ssb2, active compounds read low 0.981 | S. cerevisiae deletion strains, locus YNL233W, strain BNI4, active compounds read low 0.992 | S. cerevisiae deletion strains, locus YNL248C, strain rpa49, active compounds read low 0.991 | S. cerevisiae deletion strains, locus YNL322C, strain KRE1 (second series), active compounds read low 0.975 | S. cerevisiae deletion strains, locus YNL322C, strain KRE1, active compounds read low 1.01 | S. cerevisiae deletion strains, locus YNR049C, strain mso1, active compounds read low 0.971 | S. cerevisiae deletion strains, locus YNR052C, strain pop2, active compounds read low 1.04 | S. cerevisiae deletion strains, locus YOL006C, strain TOP1, active compounds read low 1.05 | S. cerevisiae deletion strains, locus YOR001W, strain rrp6, active compounds read low 0.967 | S. cerevisiae deletion strains, locus YOR061W, strain CKA2, active compounds read low 1.01 | S. cerevisiae deletion strains, locus YOR069W, strain VPS5, active compounds read low 1.01 | S. cerevisiae deletion strains, locus YOR070C, strain gyp1, active compounds read low 0.982 | S. cerevisiae deletion strains, locus YOR080W, strain dia2, active compounds read low 0.979 | S. cerevisiae deletion strains, locus YOR083W, strain WHI5, active compounds read low 1.01 | S. cerevisiae deletion strains, locus YOR106W, strain vam3, active compounds read low 1.01 | S. cerevisiae deletion strains, locus YOR144C, strain elg1, active compounds read low 1.01 | S. cerevisiae deletion strains, locus YOR231W, strain MKK1, active compounds read low 1.01 | S. cerevisiae deletion strains, locus YOR265W, strain rbl2, active compounds read low 1 | S. cerevisiae deletion strains, locus YOR270C, strain vph1, active compounds read low 0.978 | S. cerevisiae deletion strains, locus YOR290C, strain snf2, active compounds read low 1.01 | S. cerevisiae deletion strains, locus YPL051W, strain arl3, active compounds read low 0.993 | S. cerevisiae deletion strains, locus YPL055C, strain LGE1, active compounds read low 1 | S. cerevisiae deletion strains, locus YPL078C, strain atp4, active compounds read low 0.982 | S. cerevisiae deletion strains, locus YPL106C, strain sse1, active compounds read low 0.998 | S. cerevisiae deletion strains, locus YPL240C, strain hsp82, active compounds read low 1 | S. cerevisiae deletion strains, locus YPL241C, strain CIN2, active compounds read low 1.01 | S. cerevisiae deletion strains, locus YPL256C, strain CLN2, active compounds read low 1.07 | S. cerevisiae deletion strains, locus YPR141C, strain kar3, active compounds read low 1.03 | S. cerevisiae strains, strain wild type, active compounds read low 1.01
